Measured values published in PubChem BioAssay (Tox21).
Several values for one entry are separate records, joined by “and”; a condition that tells them apart may be missing. Identical values can stand only once. Records with an inconclusive call do not appear. Where a structure was tested more than once in an assay, its records may differ in their call. Activity calls are given as the source filed them. Unless noted, the call rests on the fitted dose curve; in most records, active means well fitted curve in the direction sought with a large enough effect in the repeat runs; inconclusive means weak or mixed curves; inactive means no such curve, though single readings can be large; an effect the other way counts as inactive or inconclusive.

Legend:
[1] = qHTS assay for small molecule agonists of the p53 signaling pathway (AID 651631; calls by dose curve; further: nearly all actives have a fitted effect of over 15% in size; further: potency means the concentration at half of the fitted maximal effect)
Outline: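 HCT-116 cells carrying a beta-lactamase reporter under p53 response elements were dosed with compound for 16 h at 37 °C. LiveBLAzer B/G FRET substrate was then added for 2 h at room temperature, and fluorescence intensity was read to detect pathway agonism.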

[2] = qHTS assay for small molecules that induce genotoxicity in human embryonic kidney cells expressing luciferase-tagged ATAD5 (AID 651632); further: nearly all actives have a fitted effect of over 15% in size; further: potency means the concentration at half of the fitted maximal effect
Outline: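 Luminescent reporter readout, HEK293T ATAD5-luc line: 16 hr drug exposure (37C, 5% CO2) followed by Amplite, 30 min RT.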

[3] = qHTS assay for small molecule agonists of the p53 signaling pathway - cell viability (AID 651633; calls by dose curve;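 further: p53RE-bla HCT reporter cells with a stable beta-lactamase p53 reporter; series mostly up to about 83 µM; nearly all actives have a fitted effect of over 30% in size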)
Outline: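 p53RE-bla cells, seeded at 4,000 per well and rested 5 h at 37 C/5% CO2, received compounds in DMSO for 16 h at 37 C. CellTiter-Glo was then added, and luminescence was read after 30 min at room temperature to gauge cytotoxicity.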

[4] = qHTS assay for small molecules that induce genotoxicity in human embryonic kidney cells expressing luciferase-tagged ATAD5 - cell viability (AID 651634; calls by dose curve; further: nearly all actives have a fitted effect of over 25% in size; further: potency means the concentration at half of the fitted maximal effect)
Outline: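 Viability read: CellTiter-Fluor fluorescence, 30 min at 37C. Cells: HEK293T, luciferase-tagged ATAD5. Exposure: 15.5 hr, 37C, 5% CO2, compound or DMSO vehicle.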

[5] = qHTS assay for small molecule disruptors of the mitochondrial membrane potential - cell viability (AID 720634; calls by dose curve; further: nearly all actives have a fitted effect of over 20% in size; further: potency means the concentration at half of the fitted maximal effect)
Outline: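 HepG2, 1 hr compound, 37 C. ATP luminescence via CellTiter-Glo, 30 min RT, same well as m-MPI.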

[6] = qHTS assay for small molecule disruptors of the mitochondrial membrane potential (AID 720635); further: potency means the concentration at half of the fitted maximal effect
Outline: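 HepG2 cells (2,000/well) attached overnight at 37C, then took compound for 1 hr at 37C, 5% CO2. Mito-MPS dye was added for 30 min; fluorescence was read at 490/535 nm (monomers) and 540/590 nm (aggregates).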

[7] = qHTS assay to test for compound auto fluorescence at 590 nm (red) in HepG2 cells (AID 720674)
Outline: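 Rose Bengal sodium served as the red fluorophore standard. HepG2 monolayers (overnight attachment, MEM with 10% FBS) were exposed to test compounds for 1 hr at 37 C and read at Ex 540/Em 590 nm.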

[8] = qHTS assay to test for compound auto fluorescence at 535 nm (green) in HepG2 cells (AID 720675)
[9] = qHTS assay to test for compound auto fluorescence at 460 nm (blue) in HEK293 cells (AID 720678)
Outline: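 HEK293 cells (2,000 per well, medium with 10% dialyzed FBS) attached for 4-5 hr at 37C, then received compound and stood overnight at 37C, 5% CO2. Blue fluorescence was read at Ex/Em 405/460 nm and expressed relative to triamterene.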

[10] = qHTS assay to test for compound auto fluorescence at 590 nm (red) in HEK293 cells (AID 720679)
Outline: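 HEK293 cells (2,000/well, medium with 10% dialyzed FBS) attached for 4-5 hr at 37C, received 23 nL compound and were incubated overnight at 37C, 5% CO2. Red fluorescence was then read at 540/590nm Ex/Em, referenced to Rose Bengal sodium.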

Measured: Potency

C#C[C@]1(O)CC[C@H]2[C@@H]3CCc4cc(O)ccc4[C@H]3CC[C@@]21C
active: [1] 8.41 µM and 7.64 µM and 6.11 µM | [4] 15.2 µM | [6] 13.3 µM and 13.6 µM and 17.2 µM
inactive: all other assays above

OC[C@@H](O)[C@@H](O)[C@H](O)[C@H](O)CO
inactive: all assays above

CC(C)CC(C)CC(O)CC(C)C (configuration not stated)
inactive: all assays above

C=C(C)C(N)=O
inactive: all assays above

CC1(C)O[C@@H]2[C@@H](CO[C@@]3(COS(N)(=O)=O)OC(C)(C)O[C@@H]23)O1
inactive: all assays above

NC(=O)NO
inactive: all assays above

CC(O)COc1ccccc1 (configuration not stated)
inactive: all assays above

Cc1cccc2ccccc12
inactive: all assays above

C=CC(=O)NC(C)(C)CS(=O)(=O)O
inactive: all assays above

COc1ccccc1NC(=O)CC(C)=O
inactive: all assays above

Cc1ccc(O)c(-n2nc3ccccc3n2)c1
active: [2] 9.44 µM and 6.11 µM | [5] 30.6 µM | [6] 21.1 µM and 60.6 µM and 30.6 µM
inactive: all other assays above

NC(=O)OCC(COC(N)=O)c1ccccc1
inactive: all assays above

C[C@]12C=CC(=O)C=C1CC[C@@H]1[C@@H]2C(=O)C[C@@]2(C)[C@H]1CC[C@]2(O)C(=O)CO
inactive: all assays above

Nc1cccc(N)c1
active: [6] 24 µM
inactive: all other assays above

CN(C)Cc1cc(CN(C)C)c(O)c(CN(C)C)c1
inactive: all assays above

Oc1cccc(O)c1
inactive: all assays above

CCCCCCCCCCCCCC(=O)OC(C)C
inactive: all assays above

CC(=O)CCC(C)C
inactive: all assays above

C[C@]12C[C@H](O)[C@H]3[C@@H](CCC4=CC(=O)CC[C@@]43C)[C@@H]1CC[C@@H]2C(=O)CO
inactive: all assays above

CCCCOCCOCCSC#N
inactive: all assays above

CCCCOCCOCCOC(C)=O
inactive: all assays above

CCOCCO
inactive: all assays above

CO[C@H]1C=CO[C@@]2(C)Oc3c(C)c(O)c4c(O)c(c(/C=N/N5CCN(C)CC5)c(O)c4c3C2=O)NC(=O)/C(C)=C\C=C[C@H](C)[C@H](O)[C@@H](C)[C@@H](O)[C@@H](C)[C@H](OC(C)=O)[C@@H]1C
active: [4] 23.7 µM and 48.8 µM and 39 µM | [6] 10.6 µM and 24.5 µM and 11 µM
inactive: all other assays above

CC(=O)c1ccc(S(=O)(=O)NC(=O)NC2CCCCC2)cc1
inactive: all assays above

COc1ccc(O)cc1
inactive: all assays above

COc1cc(C=O)ccc1O
inactive: all assays above

C/C=C/c1ccc(O)c(OC)c1
active: [6] 61.1 µM
inactive: all other assays above

O=c1cc[nH]c(=O)[nH]1
inactive: all assays above

COc1ccc(C(=O)c2ccccc2)c(O)c1
inactive: all assays above

CCOC(=O)C(C)(C)Oc1ccc(Cl)cc1
inactive: all assays above

CC1=NN(c2ccccc2)C(=O)C1
active: [6] 11.9 µM and 61.5 µM
inactive: all other assays above

O=C(O)Cc1cccc2ccccc12
not listed: [6]
inactive: all other assays above

O=[N+]([O-])c1ccc(O)cc1
active: [4] 56.6 µM | [6] 71.2 µM and 61.1 µM
inactive: all other assays above

OCCCc1ccccc1
inactive: all assays above

CCCCC/C(C=O)=C\c1ccccc1
inactive: all assays above

CCCCCCCC(=O)OCC(O)CO (configuration not stated)
inactive: all assays above

O=C(O)CCCCC1CCSS1 (configuration not stated)
inactive: all assays above

CCN1CCCC1=O
inactive: all assays above

Cc1cccc(Nc2cc(Cl)nc(SCC(=O)O)n2)c1C
inactive: all assays above

O=C1CCCCCN1
inactive: all assays above

C[C@]12CC[C@@H]3c4ccc(O)cc4C[C@@H](CCCCCCCCCS(=O)CCCC(F)(F)C(F)(F)F)[C@H]3[C@@H]1CC[C@@H]2O (some centres not stated)
active: [6] 2.66 µM and 2.73 µM
not listed: [5]
inactive: all other assays above

CCN(CC)CCOC(=O)c1ccc(N)cc1
not listed: [6]
inactive: all other assays above

C1CNCCN1
inactive: all assays above
